In PubChem BioAssay AID485360 (National Center for Advancing Translational Sciences (NCATS), 2010):
Values joined by “and” are separate entries in the source; they are usually repeats but may differ in a detail not shown here. Equal values may be shown once. The campaign covered roughly 230,000 compounds. About 1,500 (0.65%) were called active. Inconclusive results (about 3%) are left out. Calls follow the shape of the dose curve; as a rule, active = well fitted inhibition curve with a large enough effect; inconclusive = small, poorly fitted or top-dose-only effect; inactive = no such curve, though single readings can be large or run the other way. What follows is part of a selection rich in actives, with near analogues and random picks from the rest. A call without a number means that no potency is given here. Some compounds were tested as several samples or in several runs, with calls that do not always agree.

target: Lethal(3)malignant brain tumor-like protein 1 (Homo sapiens) (UniProt Q9Y468); assay: qHTS Assay for the Inhibitors of L3MBTL1; conditions: AlphaScreen L3MBTL1–H3K9me1 peptide binding; series mostly up to 57.1 µM; also: nearly all actives have a fitted effect of over 60% in size
Sequence (Q9Y468 whole entry, looked up): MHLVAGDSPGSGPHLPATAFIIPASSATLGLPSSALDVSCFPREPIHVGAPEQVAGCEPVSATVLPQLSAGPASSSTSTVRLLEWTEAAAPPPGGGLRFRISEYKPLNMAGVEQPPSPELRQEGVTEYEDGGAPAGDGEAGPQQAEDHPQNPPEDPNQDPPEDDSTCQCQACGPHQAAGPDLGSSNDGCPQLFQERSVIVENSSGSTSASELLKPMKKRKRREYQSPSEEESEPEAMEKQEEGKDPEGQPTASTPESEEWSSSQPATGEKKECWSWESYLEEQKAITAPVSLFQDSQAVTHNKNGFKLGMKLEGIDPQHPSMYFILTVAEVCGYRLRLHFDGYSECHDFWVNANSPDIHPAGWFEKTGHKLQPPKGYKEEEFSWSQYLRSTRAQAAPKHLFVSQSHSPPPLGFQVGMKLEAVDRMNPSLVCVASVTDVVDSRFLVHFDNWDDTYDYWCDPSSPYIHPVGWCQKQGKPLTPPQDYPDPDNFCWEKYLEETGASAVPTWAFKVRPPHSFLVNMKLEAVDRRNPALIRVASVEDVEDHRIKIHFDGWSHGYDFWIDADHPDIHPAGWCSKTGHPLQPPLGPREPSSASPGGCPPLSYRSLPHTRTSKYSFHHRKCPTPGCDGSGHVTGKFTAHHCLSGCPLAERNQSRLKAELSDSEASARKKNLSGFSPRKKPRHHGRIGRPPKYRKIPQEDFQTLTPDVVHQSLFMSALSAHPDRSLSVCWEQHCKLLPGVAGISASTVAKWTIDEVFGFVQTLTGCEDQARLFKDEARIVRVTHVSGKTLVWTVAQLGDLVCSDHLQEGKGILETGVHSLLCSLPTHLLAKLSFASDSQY
Text: The histone code is comprised of many post-translational modifications that occur mainly in histone tail peptides. The identity and location of these marks are read by a variety of histone binding proteins that are emerging as important regulators of cellular differentiation and development and are increasingly being implicated in numerous disease states. Small molecule probes that disrupt the interaction between histone binding proteins and chromatin would enable a systematic chemical biology study of proteins that read the histone code and could potentially reveal new targets for drug discovery. However, no such small molecules are known. This dearth of quality molecular probes can largely be attributed to the novelty of the target class and the lack of screening assays. This proposal details the development of the first high-throughput screening assay for the discovery of inhibitors of methyl-lysine binding proteins and how it can be be used to initiate a full-scale discovery effort for antagonists of histone binding proteins. Specifically, this work focuses on an AlphaScreen(tm)-based HTS assay for Malignant Brain Tumor (MBT) domain-containing proteins, which bind to the lower methylation states of lysine residues present in histone tail peptides.
To each well, 2 uL of L3MBTL1 protein (final 50 nM) and 1 uL biotinylated histone peptide monomethylated at Lys9 [b-AHA-H3(1-15)K9me1] (final 75 nM) was added using a nanoliter dispenser. Formation of a protein-peptide complex proceeded at room temperature for 30 min. A Kalypsys pin-tool was employed to transfer 23 nL of library compound solution in DMSO to each well. Cefsulodin, found in a pilot screen of the LOPAC library to be a weak inhibitor of L3MBTL1 binding, was used as an intraplate control with a 16-point titration in duplicate. Following a 30 min incubation of the protein-peptide complex with compounds at room temperature, a mixture of 40 ug/mL each streptavidin-coated donor and nickel chelate acceptor AlphaScreen beads (final 10 ug/mL) was added in a 1 uL dispense for a final volume of 4 uL. Plates were incubated, protected from the light for 30 min at room temperature. Microplates were then be read on an EnVision multilabel plate reader using the 1,536 plate HTS AlphaScreen aperture (excitation time 80 ms, measurement time 240 ms).
Potency is read from the fitted curve at half-maximal effect.

Compound	Potency
CCOC(=O)N1CCN(C(=O)c2ccccc2SCC(=O)NCC2CCCCC2)CC1	inactive
CN(C)c1ccc(C2N(C)C(=O)c3ccccc3N2C)cc1 (stereo not drawn)	inactive
CC(OC(=O)c1ccc(S(=O)(=O)N2CCOCC2)cc1)c1ccccc1 (stereo not drawn)	inactive
Clc1cccc(CN2COc3c(cc(Cl)c4cccnc34)C2)c1	inactive
CC(C)Oc1ccc(S(=O)(=O)N2CCOCC2)cc1NC(=O)C1CCCC1	inactive
Cc1sc2ncnc(N3CCC(C(=O)NNC(=O)c4ccc(F)cc4)CC3)c2c1C	inactive
CC(=O)Nc1ccc(C(=O)Nc2cccc(S(=O)(=O)NC3=NCCC3)c2)cc1	inactive
O=C(CN1CCN(c2ccccc2O)CC1)NC(=O)NCc1ccccc1	inactive
CSC1=N/C(=C\c2ccc3c(c2)OCO3)C(=O)S1	inactive
CCCNC(=O)CCn1cc(-c2ccc(OC)cc2)nc1CCN	inactive
COc1ccc(Cl)cc1NC(=O)CN(C)C(=O)c1cc2ccccc2cc1OC	inactive
Cc1csc(=O)n1CC(=O)Nc1ccc(S(C)(=O)=O)cc1	inactive
Cn1ccc(=Nc2ccc(NC(=O)c3ccc(N=c4ccn(C)c5ccc([N+](=O)[O-])cc45)cc3)cc2)cc1	25.1 µM (active)
Cc1nn(Cc2ccccc2)c(C)c1C(=O)N1CCN(CC(=O)Nc2ccccc2Cl)CC1	inactive
O=C(N/N=C/c1c(Cl)[nH]c2ccccc12)c1sc2ccccc2c1Cl	inactive
O=c1ccc2c(-c3ccccc3S(=O)(=O)O)c3ccc(O)c(O)c3oc-2c1O	0.251 µM (active)
CCN(CC)S(=O)(=O)c1ccc(N2CCOCC2)c(NC(=O)C(C)Oc2ccc(F)cc2)c1 (stereo not drawn)	inactive
COc1ccc(-c2noc(CCC(=O)N3CCN(c4cccc(C)c4)CC3)n2)cc1	inactive
COc1ccc(-c2nnc(SCC(=O)c3cccs3)o2)c(OC)c1	inactive
Cc1ccc2c(c1)C1CN(C)CCC1N2S(=O)(=O)c1cccc(F)c1 (stereo not drawn)	inactive
Cc1cccc(N=C2NC(=O)/C(=C/c3cn(C)c4ccccc34)S2)c1	inactive
O=[N+]([O-])c1ccc(C=Nc2ccc(Cl)cc2Cl)s1	25.1 µM (active)
CN(CC(=O)NC1CCN(Cc2ccccc2)CC1)S(=O)(=O)c1ccc(Cl)s1	inactive
Cc1cc(C)c2nc(-c3ccco3)cc(C(=O)O)c2c1	3.16 µM (active)
COc1ccc(NC(=O)Nc2ccc3nsnc3c2)cc1	inactive
O=C(COC(=O)c1ccc(F)cc1F)Nc1ncccn1	20 µM (active)

Compound	Potency
Cc1ccc(S(=O)(=O)NC[C@H]2O[C@@H](n3cnc4c(N)ncnc43)[C@H](O)[C@@H]2O)s1	inactive
CC(=O)N1c2ccc(S(=O)(=O)N3CCCC(C(=O)Nc4ccc(C)cc4C)C3)cc2CC1C (stereo not drawn)	inactive
FC(F)(F)c1nc2ccccc2nc1N/N=C/c1ccc(Cl)cc1	inactive
Clc1ccccc1CSc1nnc(-c2ccco2)c(-c2ccco2)n1	8.91 µM (active)
O=C(c1ccc(F)cc1)N1CCC(C(=O)N2CCN(S(=O)(=O)c3ccccc3Br)CC2)CC1	inactive
CCn1c(=S)[nH]c2cc(S(=O)(=O)N3CCOCC3)ccc21	inactive
COc1ccccc1Nc1nc(N)nc(CSC(=S)N2CCOCC2)n1	inactive
CCc1nnc(NC(=O)/C=C/c2ccc(C)o2)s1	inactive
CN(C)c1ccc(-n2cccc2/C=C2/SC(=Nc3ccc(F)cc3)NC2=O)cc1	inactive
O=C(Nc1ccc(NC(=O)c2cccs2)cn1)c1ccco1	inactive
c1ccc(NCc2cccc3ccccc23)nc1	inactive
Cc1cc([N+](=O)[O-])ccc1NC1CCCC1	inactive
O=C1CCCC(O)=C1N=Nc1ccc(S(=O)(=O)N2CCOCC2)cc1	inactive
Cc1ccc(C)n1C(Cc1ccccc1)C(=O)O (stereo not drawn)	5.62 µM (active)
Cc1ccc2nc(-c3ccccc3)cc(C(=O)O)c2c1	inactive
CCOc1ccccc1OCC(=O)Nc1ccccc1C(=O)NC1CC1	inactive
Cc1ccc(/C([O-])=C(/C(=S)NCc2ccco2)[n+]2ccccc2)cc1[N+](=O)[O-]	10 µM (active)
CCOc1ccc(S(=O)(=O)Nc2cccc(C(=O)NCC3(N4CCCCC4)CCCCC3)c2)cc1	inactive
CN(C)C(=O)CCc1ccc2c3c([nH]c2c1)[C@]1(C)[C@@H](C(=O)N2CCCCC2)C[C@H](CC(=O)NCCC2=CCCCC2)C(=O)N1CC3	inactive
COc1ccc2c(CC(=O)NNC(=O)c3ccccc3F)coc2c1	inactive
CCCCCC(=O)N1CCN(S(=O)(=O)c2ccc3c(c2)OCCCO3)CC1	inactive
O=C(NCc1ccccn1)c1cc(-c2ccccc2Cl)on1	inactive
Cc1ccc(N=C2NC(=O)/C(=C/C=C/c3ccco3)S2)cc1C	22.4 µM (active)
Oc1ccc(N=Nc2nccs2)c(O)c1	25.1 µM (active)
Cc1ccc(OCC(=O)NC(C)c2ccccc2)cc1C (stereo not drawn)	inactive
Cc1nc(-c2ccc(F)cc2)c(CC(=O)Nc2cccc(S(=O)(=O)N3CCOCC3)c2)s1	inactive

Compound	Potency
C1=C(N2CCOCC2)/C(=C/c2nc3ccccc3[nH]2)CC1	25.1 µM (active)
CCOC(=O)Cc1csc(NC(=O)Nc2ccccc2)n1	inactive
Cn1c2ccccc2c(=O)c2c(=O)n(Cc3ccco3)c(COc3ccccc3)nc21	12.6 µM (active)
COC(OC)c1ccnc(SCc2ccccc2Cl)n1	inactive
Cc1ccc(/C=C/C(=O)Nc2ccc([N+](=O)[O-])c(NC(=O)/C=C/c3ccc(C)o3)c2)o1	22.4 µM (active)
COC(=O)c1ccc2ccccc2c1OC1OC(CO)C(O)C(O)C1NC(C)=O (stereo not drawn)	inactive
O=C(Cc1ccc(S(=O)(=O)N2CCOCC2)s1)N1CCN(c2ccc(C(F)(F)F)cc2[N+](=O)[O-])CC1	inactive
O=C(NCCC1CCCCN1S(=O)(=O)c1ccccc1)C(=O)NCC1CCCO1 (stereo not drawn)	inactive
CC(C#N)(NC(=O)CN1CCN(S(=O)(=O)c2cc(C(F)(F)F)ccc2Cl)CC1)C1CC1 (stereo not drawn)	inactive
CCOc1c(Br)cc(/C=C2\C(=O)N(CCC#N)N=C2C)cc1OC	14.1 µM (active)
O=C(COC(=O)C1CCCO1)Nc1nc(-c2ccc(F)cc2)cs1 (stereo not drawn)	inactive
Cc1ccccc1Nc1nc(N)nc(CSc2ccccc2)n1	inactive
Oc1c(CN2CCCC2)cc(COCc2ccccc2)c2cccnc12	inactive and 28.2 µM (active)
COCCNC(=O)Nc1ccc2nc(-c3ccco3)c(-c3ccco3)nc2c1	2.82 µM (active)
Oc1ccc2ccccc2c1C=Nc1ccccc1	inactive
CN(CC(=O)O)C(=O)c1ccccc1	inactive
Cc1nc2ccccc2nc1N/N=C/c1ccc(O)cc1O	14.1 µM (active)
COc1ccc(S(=O)(=O)N2CCOC23CCN(S(=O)(=O)c2ccc([N+](=O)[O-])cc2)CC3)cc1	inactive
CC(C)(C)c1ccc(NC(=O)NCc2ccco2)cc1	inactive
Cn1nnnc1SCC(=O)Nc1cccc(S(=O)(=O)N2CCCCC2)c1	inactive
O=C(NCC#CCSc1nnc(-c2cccc3ccccc23)o1)c1cccs1	inactive and 10 µM (active)
CCOC(=O)c1c(C)[nH]c(C(=O)NCc2ccccc2OC)c1C	inactive
CCCCn1c(N)c(N(CC(C)C)C(=O)CN(C)S(=O)(=O)c2ccc(F)cc2)c(=O)[nH]c1=O	inactive
CCOc1ccccc1/C=c1\sc2nc(-c3ccco3)nn2c1=O	15.8 µM (active)
CC1CCCCC1NCC(=O)Nc1ccccc1C(=O)Nc1ccccc1 (stereo not drawn)	inactive
CC(Cc1ccccc1)C(=O)N(C)Cc1ccccc1 (stereo not drawn)	inactive

Compound	Potency
Oc1ccc(/C=N/Nc2nc(-c3ccccc3F)nc3ccccc23)c(O)c1	inactive
CCOC(=O)c1ccccc1NS(=O)(=O)c1c(C)nc2sccn2c1=O	inactive
O=c1[nH]c(SCc2ccccc2)nnc1-c1ccccc1	inactive
O=C(Nc1nnc(SCc2ccccc2)s1)c1ccco1	inactive
CC[C@]12c3[nH]c4ccc(Cl)cc4c3CCN1C(=O)[C@@H](CC(=O)NCCN1CCOCC1)C[C@@H]2C(=O)N1CCN(C(=O)C2CC2)CC1	inactive
C[C@H](NC(=O)c1nc[nH]c1C(=O)NCC(=O)OC(C)(C)C)c1ccccc1	inactive
CCN(CC(=O)NCc1ccc(F)cc1)S(=O)(=O)c1ccc(Cl)s1	inactive
CC1CN(C(=O)c2ccc([N+](=O)[O-])s2)CC(C)O1 (stereo not drawn)	inactive
O=C(CSc1nc2ccccc2c(=O)n1-c1ccccc1F)N1CCOCC1	inactive
CCOc1ccc(-n2c(O)c(/C=N/Nc3nnc(C)c(=O)[nH]3)c3ccccc3c2=O)cc1	inactive
O=C(NNS(=O)(=O)c1ccc(F)cc1)c1ccc([N+](=O)[O-])cc1Cl	inactive
O=C(CSc1nnc(COc2ccc(Cl)cc2)n1Cc1ccco1)N1CCNC1=O	inactive
Cc1ccnc(SCC(=O)Nc2cccc(S(=O)(=O)N3CCOCC3)c2)n1	inactive
Cc1ccc(NC(=O)C(c2ccccc2)N2CCN(C(=O)c3ccco3)CC2)cc1 (stereo not drawn)	inactive
CCC(C)N(C(=O)CSc1nnnn1-c1ccccc1OC)C1CCS(=O)(=O)C1 (stereo not drawn)	inactive
O=C1CSc2ccc(C(=O)NCc3ccccn3)cc2N1	inactive
CC(=O)C[C@H](O)CC(=O)[C@@H]1OC(=O)[C@@H](C)C/C=C\Cc2ccccc21	inactive
COc1ccc(NS(=O)(=O)c2ccc(C)c(C(=O)N(C)Cc3ccc(OC)cc3OC)c2)cc1	inactive
COc1ccccc1C(CNC(=O)c1cccc(NS(=O)(=O)c2ccc(Br)cc2)c1)N(C)C (stereo not drawn)	inactive
COc1ccc(N=C(C)c2sc3ccccc3c2O)cc1	inactive
CCN(CC(=O)Nc1ccccc1C(F)(F)F)C(=O)C1CCN(C(=O)Nc2ccccc2)CC1	inactive
CSC1=N/C(=C\C=C\c2cccs2)C(=O)S1	20 µM (active)
CC(C)N(C(=O)CSc1nnc(NC2CC2)s1)c1ccccc1	inactive
O=C(N/N=C/c1ccco1)c1ccc(C(=O)N/N=C/c2ccco2)o1	inactive
CCCCC[C@@H]1C=C(C(=O)O)[C@H](c2ccc(C#N)cc2)N1S(=O)(=O)c1ccc(C)cc1	inactive
